Assay outcomes (PubChem BioAssay)
The full list was thinned out, with hits kept by preference.
Cycloheximide cs: affects cycloheximide protein synthesis inhibition readout, counter-screen; max response, %; 300,000 tested, 12% active; AID 2314; cell reporter, cycloheximide protein synthesis inhibition counterscreen; in the data active = max response mostly above about 13%, no sharp cut-off; inactive = mostly below about 14%; note: read at 38.3 µM for the half of the compounds with a filed dose; 0% is about no effect
FBPA Giardia inh: Giardia lamblia aldolase inhibition. A8B2U2. purified Giardia FBPA. Potency, µM (highest dose often 59.6 µM), for the others: top-dose activity, negative = inhibition, most hits filed as inhibitors. 290,000 tested, 0.71% active. AID 2451; note: potency is the fitted concentration of half-maximal effect; % is set by controls: 0 for no effect and ±100 for the full control effect; nearly all actives have a fitted effect of over 55% in size
Target sequence (A8B2U2 whole entry, looked up): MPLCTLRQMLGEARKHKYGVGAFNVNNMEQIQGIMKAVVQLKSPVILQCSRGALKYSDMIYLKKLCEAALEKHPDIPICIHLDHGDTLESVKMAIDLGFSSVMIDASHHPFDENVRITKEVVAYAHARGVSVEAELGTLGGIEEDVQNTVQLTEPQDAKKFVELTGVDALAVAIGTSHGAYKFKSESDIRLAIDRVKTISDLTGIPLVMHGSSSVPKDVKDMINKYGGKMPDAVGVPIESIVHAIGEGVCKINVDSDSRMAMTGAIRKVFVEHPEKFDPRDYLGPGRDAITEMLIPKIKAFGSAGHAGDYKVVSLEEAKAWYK
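Giardia FBPA (40 nM reagent) was preincubated 10 min at RT with compound (up to 57.5 uM final), then substrate plus GAPDH/TPI/NAD/arsenate coupling system with diaphorase/resazurin was added; resorufin fluorescence (525/598 nm) was read after 20 min.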
RE007 growth inh: less growth of the S. pombe RE007 Vpr strain; S. pombe RE007 Vpr strain, BacTiter-Glo ATP luminescence, 24 h; Potency, µM (doses to about 92.2 µM), for the others: at the highest dose activity change, negative = less growth, usual class: inhibitors; 360,000 tested, 0.21% active; active = well fitted falling curve with a large enough effect; inconclusive = small, poorly fitted or top-dose-only effect; inactive = no such curve, though single readings can be large or run the other way; note: potency is the fitted concentration of half-maximal effect; % is set by controls: 0 for no effect and ±100 for the full control effect; nearly all actives have a fitted effect of over 50% in size
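Fission yeast strain RE007, carrying one chromosomally integrated HIV-1 vpr copy, was seeded at OD 0.01 in PMG+AL medium with 23 nL pinned compound. After 24 h at 30 °C and 99% humidity, viability was read by BacTiter-Glo luminescence.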
Shiga toxin inh: inhibitors of Shiga toxin in Vero cells. inhibition, % at 38.7 µM. Vero cells, Shiga toxin protein synthesis inhibition reporter. 290,000 tested, 9.2% active; in the data active = inhibition mostly above about 28%, no sharp cut-off; inactive = mostly below about 43%; note: 0% is about no effect
LmPK inhibitor: blocks Leishmania mexicana pyruvate kinase activity; Q27686; purified LmPK, Kinase-Glo ATP luminescence, 1 h; Potency, µM (doses to about 57.5 µM), for inactives: top-dose activity change, negative = inhibition, hits mostly inhibitors; 290,000 tested, 0.37% active; AID 1721; note: potency is the fitted concentration of half-maximal effect; % is set by controls: 0 for no effect and ±100 for the full control effect
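Screened at intermediate enzyme activity to detect both inhibitors and activators: LmPK at 0.1 nM, with a 0.5 nM enzyme column as activation reference. PEP 0.5 mM, ADP 0.1 mM; ATP detected by luminescence after 1 h.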
TbPYK inhibitor: blocks Trypanosoma brucei pyruvate kinase | 410,000 tested, 0.12% active | TbPYK enzyme, Kinase-Glo Plus ATP luminescence, 45 min | Q57TT1 | Potency, µM (series often up to 76.8 µM), inactives show at the top dose activity, negative = inhibition, most hits filed as inhibitors | AID 624173; note: potency is the fitted concentration of half-maximal effect; % is set by controls: 0 for no effect and ±100 for the full control effect; nearly all actives have a fitted effect of over 50% in size
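Screened from lowest to highest concentration, compounds were pinned into TbPYK/substrate mixtures, and ADP (130 uM final) was added. Plates sat at room temperature for 45 min prior to Kinase-Glo Plus detection by luminescence.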
* marks the source's active call; other numbers are inactive results; ? = inconclusive; / = not tested or not shown; + = active, no number; [ ] = remark or other dose. Unless noted, calls come from the whole dose curve; as a rule, active = well fitted curve in the direction sought with a large enough effect; inconclusive = small, poorly fitted or top-dose-only effect, or another doubt; inactive = no such curve, though single readings can be large; an effect the other way counts as inactive or inconclusive.

SMILES | Cycloheximide cs | FBPA Giardia inh | RE007 growth inh | Shiga toxin inh | LmPK inhibitor | TbPYK inhibitor
CC(C)(C)c1ccc(-c2nc(C=O)c3ccccn23)cc1 | 39* | -10% | -20% | 56 | 0% | 0%
C(=C\c1ccccn1)/c1cccnc1 | 21* | -7% | / | 67* | -22% | /
CC1(C)S[C@@H]2[C@H](NC(=O)[C@H](N)c3ccccc3)C(=O)N2[C@@H]1C(=O)OCOC(=O)[C@@H]1N2C(=O)C[C@@H]2S(O)(O)C1(C)C | / | / | / | / | / | -5%
O=C(Nc1cccc(Cl)c1)Nc1cccc(Cl)c1 | 20* | -7% | 3% | 68* | 4% | -2%
CC(C)(C)c1cc(C(=O)N/N=C/c2ccc(-c3ccccc3[N+](=O)[O-])o2)n[nH]1 | 26* | / | 2% | 45 | 11% | -15%
Cc1ccc(CNc2nc(C)c(C(=O)N(C)C)s2)cc1 | 28* | 7% | -9% | 65* | 6% | 3%
CC12CCC3c4ccc(OCc5ccccc5)cc4CCC3C1CC(O)C2O (centres undefined) | / | -12% | / | / | / | /
O=C(NCC1CCOCC1)c1cc(COc2ccc(F)cc2F)on1 | 10 | / | 11% | 22 | -2% | 0%
C/C(=N\NC(=O)CSc1nc2ccccc2o1)c1cccc(O)c1 | 2 | -6% | 12% | 18 | 6% | -1%
Cc1ccc(/C=N/NC(=O)c2cccnc2)o1 | 6 | -1% | 5% | -8 | -1% | -7%
NS(=O)(=O)c1ccc(CNC(=O)c2ccc(S(=O)(=O)NCc3ccco3)cc2)cc1 | / | / | 4% | / | / | 0%
O=C(NCc1nc(-c2ccccc2)no1)c1ccc(Br)o1 | -1 | 0% | -2% | -17 | -3% | -7%
C[C@H](NC(=O)N1CCn2c1nc1ccccc12)C(=O)NCc1ccccc1 | -2 | / | -1% | 0 | 3% | -9%
COc1ccc2nc(/N=C/c3c(C)[nH]n(-c4ccc(C)cc4)c3=O)sc2c1 | 17* | 12% | ? | 14 | 13µM* | -23%
COc1ccc2ccccc2c1/C=N/Nc1cccc(C(=O)O)c1 | 72* | -9% | -9% | 134* | -6% | -5%
CCn1c(NCc2ccco2)nc2ccccc21 | 7 | -1% | -29% | -1 | 0% | 1%
CCC(=O)Nc1cc2nn(-c3ccc(OC)cc3)nc2cc1C | 52* | 8% | 1% | 90* | 3% | 2%
Cc1cc(C(=O)NC2CCCc3c2cnn3-c2cc(F)cc(F)c2)nn1C (centres undefined) | 15 | / | -2% | 25* | -5% | 4%
CN(C)c1cccc(C(=O)N2CCCC(C(=O)c3cc(F)ccc3F)C2)c1 (centres undefined) | -4 | -3% | -6% | 22 | -5% | 0%
CSc1nc(C)cc(Nc2c(C)cc(C)cc2C)n1 | / | / | / | / | / | 2%
CCn1cc(C(=O)Nc2ccccc2C(=O)OC)cn1 | / | / | -18% | / | / | -2%
COc1cccc(C(Nc2ccccn2)c2c(NC(=O)c3ccco3)sc(C)c2C)c1 (centres undefined) | 1 | 3% | -5% | 6 | 5% | -10%
Cc1n[nH]c(=O)c2c(NC(=O)CSc3ccc(Br)cc3)oc(C)c12 | / | / | 20% | / | / | 2%
COc1ccccc1/C=N/OC(=O)c1ccc(C)cc1 | 11* | 0% | -6% | 16 | -3% | -1%
CC(C)(C)c1ccc(/C=C/C(=O)NC2=NCCS2)cc1 | 54* | -3% | -16% | + | 4% | -13%
SMILES | Cycloheximide cs | FBPA Giardia inh | RE007 growth inh | Shiga toxin inh | LmPK inhibitor | TbPYK inhibitor
C/C(=N/NC(=O)c1ccoc1C)c1ccc(NC(=O)c2ccncc2)cc1 | 63* | 12% | -12% | 104* | ? | 5%
O=C(CSC1=NS(=O)(=O)c2cc(F)ccc2N1)NCc1ccccc1Cl | / | / | 2% | / | / | -7%
CC(=Nc1cc(C(=O)c2ccccc2)ccc1N)C1=C(O)CC(C)(C)CC1=O | 29* | ? | 1% | 125* | 0% | -7%
Cn1c(=O)c2cn(-c3ccc4c(c3)OCCO4)cc2n(C)c1=O | 67* | ? | -1% | 62 | 5% | 1%
CCCCOc1ccc(C(=O)N=c2sccn2C)cc1OC | 44* | / | -7% | 65* | 4% | -16%
Cc1ccc2nc(-c3ccc4c(c3)OCCO4)cn2c1 | -8 | ? | ? | -24 | 14µM* | -11%
CC(=O)Nc1sc(N/N=C/c2ccc(C)cc2)nc1-c1ccc(C)cc1 | 52* | -11% | 3% | 71* | 22% | -11%
Nn1c(SCc2ccccc2)nnc1-c1ccco1 | 9.3* | 15% | 5% | 2 | 2% | 4%
Cc1ccc(NC(CC(=O)c2ccccc2)c2ccc(F)cc2)cc1 (centres undefined) | 50* | 1% | -22% | 69* | -4% | 1%
Cc1ccc(S(=O)(=O)N2CCN(C(=O)CC(C)n3cncn3)CC2)cc1C (centres undefined) | -4 | 5% | -11% | -10 | -5% | 1%
Cc1ccc(OCCOc2cccc(C=C3C(=O)NC(=O)NC3=O)c2)c(C)c1 | 110* | 0% | -11% | 110* | 6% | -15%
C/C=C(\C)CN1CCC(n2nccc2NC(=O)CCCc2ccccc2)CC1 | -2 | / | 5% | -15 | 0% | 1%
CN(C)CCN(C(=O)c1ccc(C(=O)c2ccccc2)cc1)c1nc2cc3c(cc2s1)OCO3 | 10* | / | -22% | 21 | 3% | -8%
CCOc1ccccc1NC(=O)c1nnn(-c2ccc3c(c2)OCCO3)c1N | 26* | -7% | 25% | 64* | -5% | 9%
Cc1ccc(C2=NN(S(C)(=O)=O)C(c3ccc4nccnc4c3)C2)cc1 (centres undefined) | 19* | 4% | 6% | 46* | -1% | -3%
CCN(CC)c1ccc(/C=N/NC(=O)c2cccc(S(=O)(=O)N3CCOCC3)c2)c(O)c1 | -3 | 2% | 8% | -30 | 1% | 3%
O=C(COC(=O)c1ccc(S(=O)(=O)NCc2ccco2)cc1)c1ccccc1 | -1 | 4% | -10% | 17 | 5% | -1%
Cc1ccc(C(=O)Nc2ccc3nc(C)sc3c2)o1 | / | / | -16% | / | / | 4%
Cc1cc(NCCCN2CCOCC2)n2ncc(-c3ccc(Cl)cc3)c2n1 | 22* | -11% | -5% | 59 | 0% | 10%
CCN(CC)CC(=O)Nc1ccc(C)cc1Br | 27* | 5% | 10% | 40* | -8% | -6%
COC(=O)c1ccc(NC(=O)CCn2cccn2)cc1 | / | / | / | / | / | 8%
O=[N+]([O-])c1ccccc1-c1cc(-c2cc(Cl)ccc2O)n[nH]1 | 22* | 4% | 1% | 50 | 3% | 2%
